Measurements taken from PubChem BioAssay AID778 (Sanford-Burnham Center for Chemical Genomics, 2007).
In all, about 96,000 compounds went through this assay and about 20,000 (21%) were called active.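 The calls were made as follows: active = CYP2C19 inhibition above a set limit at 5 µM in the primary screen (cut at about 50% in these data); inactive = the rest.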 The list is a sample of the results.

Each compound was assayed against Cytochrome P450 2C19 (Homo sapiens) (UniProt P33261) (assay: blockers of cytochrome P450 2C19 activity – biochemical, luminescence, ADME assay, primary screen (AID 778;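 also: plate controls were negative control wells for no effect and 2.5 mM tranylcypromine positive control for full effect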)). Conditions: CYP2C19 Supersomes, luciferin-H EGE luminescence, 30 min; at 5 µM; active compounds read high.
Cytochrome P450 2C19 (Homo sapiens), sequence (P33261 whole entry, looked up): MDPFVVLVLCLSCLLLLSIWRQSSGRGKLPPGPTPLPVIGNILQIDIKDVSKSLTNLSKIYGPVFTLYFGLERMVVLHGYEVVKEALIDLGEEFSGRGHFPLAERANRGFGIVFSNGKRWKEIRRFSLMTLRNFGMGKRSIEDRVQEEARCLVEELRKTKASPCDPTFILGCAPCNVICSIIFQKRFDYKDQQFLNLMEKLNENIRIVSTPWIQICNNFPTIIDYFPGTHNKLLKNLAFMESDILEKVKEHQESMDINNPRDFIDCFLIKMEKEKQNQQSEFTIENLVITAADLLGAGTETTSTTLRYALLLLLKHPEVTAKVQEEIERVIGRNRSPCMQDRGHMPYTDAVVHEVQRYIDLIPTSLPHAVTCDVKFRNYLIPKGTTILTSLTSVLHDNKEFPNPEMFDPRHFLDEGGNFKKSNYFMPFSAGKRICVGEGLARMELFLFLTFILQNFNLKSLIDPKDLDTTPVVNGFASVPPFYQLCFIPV

SMILES	inhibition
O=C(c1ccccc1)c1cc(-c2ccccn2)c(N2CCOCC2)s1	14.1% (inactive)
CC(C)(CCl)C(=O)Nc1ccc(Sc2ccc(F)cc2)cc1	-1.4% (inactive)
O=C(O)c1ccc(NC(=O)C2CCCCC2)cc1	-21.5% (inactive)
CC(=O)Cc1nsc(NC(=O)c2csc3c2CCCC3)n1	42.6% (inactive)
Cc1nc(C)c(C(=O)Nc2cccc(C)c2C)o1	-14.2% (inactive)
Cc1n[nH]c(C)c1S(=O)(=O)N1CCCC(C(=O)NCC2COc3ccccc3O2)C1 (centres undefined)	15.3% (inactive)
O=C(CS(=O)(=O)Cc1ccccc1)NCC1CCCO1 (centres undefined)	-6.7% (inactive)
Cc1ccc(-n2nc3c(c2NC(=O)c2ccc4c(c2)OCO4)CSC3)c(C)c1	3.6% (inactive)
O=[N+]([O-])c1cccc(-c2nnc3c4ccccc4c4ccccc4n23)c1	5% (inactive)
O=C(CCN1C(=O)c2ccccc2C1=O)Nc1ccncc1	36.2% (inactive)
Cc1nc(C)c(C(=O)N(c2ccc(C)c(C)c2)C(C(=O)NCc2ccco2)c2ccccc2)s1 (centres undefined)	7.8% (inactive)
CCOc1cccc(-c2nn3c(-c4ccccn4)nnc3s2)c1	-1.6% (inactive)
COc1ccc(C2C(C#N)=C(N)Oc3cc(N)ccc32)cc1OC (centres undefined)	74.9% (active)
CN1CCN(c2nc3c(c(=O)[nH]c(=O)n3C)n2Cc2cccc3ccccc23)CC1	1.2% (inactive)
COc1cc(C(O)c2nc3ccccc3n2C)cc(OC)c1OC (centres undefined)	46.5% (inactive)
O=C(C(NS(=O)(=O)c1cccc2nsnc12)c1ccccc1)N1CCN(c2ccccc2)CC1 (centres undefined)	86.3% (active)
CCOC(=O)c1nnn(-c2nonc2-n2cccc2)c1CN1CCOCC1	3.7% (inactive)
N/C(Cc1ccc([N+](=O)[O-])cc1)=N\OC(=O)COc1ccc2ccccc2c1	4.3% (inactive)
Cc1nc(C)c2c(c1C(F)(F)F)-c1ccccc1C2(F)F	-21.2% (inactive)
CC1(C)CC(=O)C(C=NCCC2=CCCCC2)=C(O)C1	9.5% (inactive)
CCOC(=O)C1CCN(C(=O)Cc2c(C(=O)O)[nH]c3ccccc23)CC1	2.6% (inactive)
CCOC(=O)c1c(NC(=S)NC(=O)c2ccco2)sc2c1CCCC2	-3.4% (inactive)
CN(C)CCCn1c(N)c(C#N)c2nc(C#N)c(C#N)nc21	-1.9% (inactive)
O=S(=O)(/C=C/c1ccccc1)NCCc1ccccn1	53.8% (active)
COc1ccc(Nc2oc(-c3ccccc3Cl)nc2C#N)cc1	1.2% (inactive)
C=CCNc1nnc(C)c2ccccc12	-10.2% (inactive)
CCOC(=O)c1cc2occc2n1CC(=O)NC1CCC(C)CC1 (centres undefined)	56.3% (active)
NC(=NC(=O)c1ccccc1)N1CCOCC1	12% (inactive)
CCOc1ccccc1C1NC(=O)NC(C)=C1C(=O)OCc1ccco1 (centres undefined)	16.1% (inactive)
